# Records with an inconclusive call do not appear. The source holds several records for some structures; these can differ, active in one and inactive in another. The source made the active and inactive calls. Unless noted, calls come from the whole dose curve; as a rule, active = well fitted curve in the direction sought with a large enough effect in the repeat runs; inconclusive = weak or mixed curves; inactive = no such curve, though single readings can be large; an effect the other way counts as inactive or inconclusive.
# Test: qHTS assay to identify small molecule agonists of the progesterone receptor (PR) signaling pathway - cell viability counter screen (AID 1346799; calls by dose curve; note: nearly all actives have a fitted effect of over 45% in size; note: potency is the fitted concentration of half-maximal effect)
# Settings: PR-UAS-bla HEK293T viability, CellTiter-Glo luminescence, 16 h; series mostly up to 92.4 µM; activity change, negative = cytotoxicity: at the top concentration
# Procedure, shortened: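 HEK293T PR-UAS-bla, 3,000 cells/well, 2% charcoal-stripped FBS; 6 h settle, compound 16 h at 37C/5% CO2; LiveBLAzer 2 h RT, then CellTiter-Glo 30 min RT, luminescence read.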
# % is set by controls: 0 for no effect and ±100 for the full control effect.
Compound,"activity change, negative = cytotoxicity",Potency
CCOC(=O)C(Cl)Cc1cc(-n2nc(C)n(C(F)F)c2=O)c(F)cc1Cl (stereo not given),-4.91% (inactive),
C[C@H](CN1CCOCC1)C(C(=O)N1CCCC1)(c1ccccc1)c1ccccc1,0% (inactive),
O=C(Cl)C(Cl)Cl,-4.81% (inactive),
NC(=O)OCCCc1ccccc1,-1.41% [at 42.5 µM] (inactive),
Cn1c(N)nc2c3cccnc3ccc21,6.45% (inactive),
CCC(CC)(CNC(=O)CCCO)c1cccc(OC)c1,10.7% [at 42.5 µM] (inactive),
CCOC(=O)c1ncn2c1CN(C)C(=O)c1c(I)cccc1-2,6.63% [at 42.5 µM] (inactive),
COc1cccc([C@@]2(O)CCCC[C@@H]2CN(C)C)c1,-0.385% [at 42.5 µM] (inactive),
CCC(C(N)=O)N1CCCC1=O (stereo not given),0.0581% [at 42.5 µM] (inactive),
CC(=NC#N)N(C)Cc1ccc(Cl)nc1,2.5% (inactive),
COc1cc(CC(C)N)cc(OC)c1OC (stereo not given),11.2% (inactive),
ClC1=C(Cl)C2(Cl)C(CBr)CC1(Cl)C2(Cl)Cl (stereo not given),,68.6 µM (active) and inactive
CCCOC(=O)Cc1ccc(OCC(=O)N(CC)CC)c(OC)c1,5.27% [at 42.5 µM] (inactive),
Cl/C=C/CCl,6.08% (inactive),
OCC(Cl)CCl (stereo not given),1.59% (inactive),
C[C@H](N)C(=O)c1ccccc1,-26.9% (inactive),
CCOP(=S)(OCC)Oc1ccc(Cl)cc1Cl,-0.218% (inactive),
CCC(C)C(C)(COC(N)=O)COC(N)=O (stereo not given),11.5% [at 42.5 µM] (inactive),
BrCc1ccc(Br)cc1,17% (inactive),
CCCCCCCCSC(=O)Oc1cc(Cl)nnc1-c1ccccc1,-0.193% (inactive),
CN1C(=O)COc2c(C(=O)NC3CN4CCC3CC4)cc(Cl)cc21 (stereo not given),5.45% [at 42.5 µM] (inactive),
COC1=CC(=O)O[C@@H](/C=C/c2ccccc2)C1,-21.6% (inactive),
C=CCC1(C(C)CC)C(=O)NC(=O)NC1=O (stereo not given),-3.9% [at 42.5 µM] (inactive),
O=C(Cl)c1ccccc1,-0.644% (inactive),
CNC(=O)Oc1cc(C)c(N(C)C)c(C)c1,-1.01% (inactive),
C=C(Cl)CSC(=S)N(CC)CC,-18.8% (inactive),
C=C1CC[C@@]2(O)[C@H]3Cc4ccc(O)c5c4[C@@]2(CCN3CC2CC2)[C@H]1O5,-4.81% [at 42.5 µM] (inactive),
NC1(c2ccccc2)CCCCC1,16.8% (inactive),
Cn1c(CCCC(=O)O)nc2cc(N(CCCl)CCCl)ccc21,3.7% [at 42.5 µM] (inactive),
CS(=O)(=O)Cl,12.5% (inactive),

# Test: qHTS assay to identify small molecule antagonists of the TGF-beta/Smad signaling pathway - cell viability counter screen (AID 1346824); note: nearly all actives have a fitted effect of over 50% in size
# Settings: SBE-bla HEK293T viability, CellTiter-Glo luminescence; series mostly up to 76.8 µM; viability change, negative = cytotoxic: at the top concentration
# Procedure, shortened: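 Cytotoxicity counter-screen run in the same wells as the beta-lactamase Smad reporter read: CellTiter-Glo luminescence after 30 min at room temperature. HEK 293T SBE-bla cells had 5 hr compound exposure at 37 C with TGF-beta1 (0.25 ng/mL stock).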
Compound,"viability change, negative = cytotoxic",outcome
CCOC(=O)C(Cl)Cc1cc(-n2nc(C)n(C(F)F)c2=O)c(F)cc1Cl (stereo not given),1.3% (inactive),
C[C@H](CN1CCOCC1)C(C(=O)N1CCCC1)(c1ccccc1)c1ccccc1,-2.84% (inactive),
O=C(Cl)C(Cl)Cl,11.7% (inactive),
Cc1ccc(S(=O)(=O)N[C@@H](CCCCN)C(=O)CCl)cc1,-5.96% [at 35.3 µM] (inactive),
NC(=O)OCCCc1ccccc1,-6.97% [at 35.3 µM] (inactive),
Cn1c(N)nc2c3cccnc3ccc21,-14.6% (inactive),
C[C@@H](N)[C@@H](O)c1ccccc1,2.87% [at 35.3 µM] (inactive),
CCC(CC)(CNC(=O)CCCO)c1cccc(OC)c1,1.52% [at 35.3 µM] (inactive),
CCOC(=O)c1ncn2c1CN(C)C(=O)c1c(I)cccc1-2,2.49% [at 35.3 µM] (inactive),
COc1cccc([C@@]2(O)CCCC[C@@H]2CN(C)C)c1,-9.87% [at 35.3 µM] (inactive),
CCC(C(N)=O)N1CCCC1=O (stereo not given),-4.32% [at 35.3 µM] (inactive),
CC(=NC#N)N(C)Cc1ccc(Cl)nc1,1.29% (inactive),
COc1cc(CC(C)N)cc(OC)c1OC (stereo not given),5.94% (inactive),
ClC1=C(Cl)C2(Cl)C(CBr)CC1(Cl)C2(Cl)Cl (stereo not given),,inactive
CCCOC(=O)Cc1ccc(OCC(=O)N(CC)CC)c(OC)c1,9.61% [at 35.3 µM] (inactive),
Cl/C=C/CCl,-10.7% (inactive),
OCC(Cl)CCl (stereo not given),3.71% (inactive),
C[C@H](N)C(=O)c1ccccc1,3.83% (inactive),

Compound,"viability change, negative = cytotoxic",outcome
CCOP(=S)(OCC)Oc1ccc(Cl)cc1Cl,-7.61% (inactive),
CCC(C)C(C)(COC(N)=O)COC(N)=O (stereo not given),-0.845% [at 35.3 µM] (inactive),
COC[C@@H](NC(C)=O)C(=O)NCc1ccccc1,-3.9% [at 35.3 µM] (inactive),
BrCc1ccc(Br)cc1,-0.29% (inactive),
CCCCCCCCSC(=O)Oc1cc(Cl)nnc1-c1ccccc1,-1.43% (inactive),
CN1C(=O)COc2c(C(=O)NC3CN4CCC3CC4)cc(Cl)cc21 (stereo not given),7.89% [at 35.3 µM] (inactive),
COC1=CC(=O)O[C@@H](/C=C/c2ccccc2)C1,-12.2% (inactive),
C=CCC1(C(C)CC)C(=O)NC(=O)NC1=O (stereo not given),-4.11% [at 35.3 µM] (inactive),
O=C(Cl)c1ccccc1,10.1% (inactive),
CNC(=O)Oc1cc(C)c(N(C)C)c(C)c1,-0.234% (inactive),
N[C@@H](Cc1ccc(Oc2cc(I)c(O)c(I)c2)c(I)c1)C(=O)O,-13% [at 35.3 µM] (inactive),
C=C(Cl)CSC(=S)N(CC)CC,-13.2% (inactive),
C=C1CC[C@@]2(O)[C@H]3Cc4ccc(O)c5c4[C@@]2(CCN3CC2CC2)[C@H]1O5,-5.78% [at 35.3 µM] (inactive),
NC1(c2ccccc2)CCCCC1,5.56% (inactive),
Cn1c(CCCC(=O)O)nc2cc(N(CCCl)CCCl)ccc21,9.57% [at 35.3 µM] (inactive),
CS(=O)(=O)Cl,-4.01% (inactive),
Nc1c(Cl)c(F)nc(OCC(=O)O)c1Cl,-1.31% (inactive),

# Test: qHTS assay to identify small molecule agonists of the TGF-beta/Smad signaling pathway - cell viability counter screen (AID 1346829); note: top concentration of the series differs between compounds; nearly all actives have a fitted effect of over 45% in size
# Settings: SBE-bla HEK293T viability, CellTiter-Glo luminescence, 5 h; series mostly up to 76.8 µM; activity change, negative = cytotoxicity: at the top concentration
# Procedure, shortened: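 HEK 293T SBE-bla line, 5 hr compound exposure at 37 C, multiplexed CellTiter-Glo viability read by luminescence.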
row,Compound,"activity change, negative = cytotoxicity"
1,CCOC(=O)C(Cl)Cc1cc(-n2nc(C)n(C(F)F)c2=O)c(F)cc1Cl (stereo not given),-5.17% (inactive)
2,C[C@H](CN1CCOCC1)C(C(=O)N1CCCC1)(c1ccccc1)c1ccccc1,-1.42% (inactive)
3,O=C(Cl)C(Cl)Cl,2.29% (inactive)
4,Cc1ccc(S(=O)(=O)N[C@@H](CCCCN)C(=O)CCl)cc1,12.6% [at 35.3 µM] (inactive)
5,NC(=O)OCCCc1ccccc1,-10.9% [at 35.3 µM] (inactive)
6,Cn1c(N)nc2c3cccnc3ccc21,-2.23% (inactive)
7,C[C@@H](N)[C@@H](O)c1ccccc1,10.1% [at 35.3 µM] (inactive)
8,CCC(CC)(CNC(=O)CCCO)c1cccc(OC)c1,9.85% [at 35.3 µM] (inactive)
9,CCOC(=O)c1ncn2c1CN(C)C(=O)c1c(I)cccc1-2,3.21% [at 35.3 µM] (inactive)
10,COc1cccc([C@@]2(O)CCCC[C@@H]2CN(C)C)c1,21.3% [at 35.3 µM] (inactive)
11,CCC(C(N)=O)N1CCCC1=O (stereo not given),-3.53% [at 35.3 µM] (inactive)
12,CC(=NC#N)N(C)Cc1ccc(Cl)nc1,1.04% (inactive)
13,COc1cc(CC(C)N)cc(OC)c1OC (stereo not given),4.35% (inactive)
14,ClC1=C(Cl)C2(Cl)C(CBr)CC1(Cl)C2(Cl)Cl (stereo not given),0.0573% [at 35.3 µM] (inactive)
15,CCCOC(=O)Cc1ccc(OCC(=O)N(CC)CC)c(OC)c1,9.13% [at 35.3 µM] (inactive)
16,Cl/C=C/CCl,1.29% (inactive)
17,OCC(Cl)CCl (stereo not given),0.0058% (inactive)
18,C[C@H](N)C(=O)c1ccccc1,-7.03% (inactive)

row,Compound,"activity change, negative = cytotoxicity"
1,CCOP(=S)(OCC)Oc1ccc(Cl)cc1Cl,8.48% (inactive)
2,CCC(C)C(C)(COC(N)=O)COC(N)=O (stereo not given),0.416% [at 35.3 µM] (inactive)
3,COC[C@@H](NC(C)=O)C(=O)NCc1ccccc1,-1.87% [at 35.3 µM] (inactive)
4,BrCc1ccc(Br)cc1,7.17% (inactive)
5,CCCCCCCCSC(=O)Oc1cc(Cl)nnc1-c1ccccc1,-16.8% (inactive)
6,CN1C(=O)COc2c(C(=O)NC3CN4CCC3CC4)cc(Cl)cc21 (stereo not given),2.17% [at 35.3 µM] (inactive)
7,COC1=CC(=O)O[C@@H](/C=C/c2ccccc2)C1,-7.88% (inactive)
8,C=CCC1(C(C)CC)C(=O)NC(=O)NC1=O (stereo not given),-8.48% [at 35.3 µM] (inactive)
9,O=C(Cl)c1ccccc1,1.24% (inactive)
10,CNC(=O)Oc1cc(C)c(N(C)C)c(C)c1,2.32% (inactive)
11,N[C@@H](Cc1ccc(Oc2cc(I)c(O)c(I)c2)c(I)c1)C(=O)O,-2.43% [at 35.3 µM] (inactive)
12,C=C(Cl)CSC(=S)N(CC)CC,-5.97% (inactive)
13,C=C1CC[C@@]2(O)[C@H]3Cc4ccc(O)c5c4[C@@]2(CCN3CC2CC2)[C@H]1O5,-6.04% [at 35.3 µM] (inactive)
14,NC1(c2ccccc2)CCCCC1,-1.07% (inactive)
15,Cn1c(CCCC(=O)O)nc2cc(N(CCCl)CCCl)ccc21,-4.57% [at 35.3 µM] (inactive)
16,CS(=O)(=O)Cl,1.25% (inactive)
17,Nc1c(Cl)c(F)nc(OCC(=O)O)c1Cl,-1.6% (inactive)
